Measurements as given in PubChem BioAssay (NCI).
About 83,000 compounds went through this panel and 20% of them were active in at least one assay; those are over-represented in the sample as a whole.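 Values shown are percent growth following 48 h exposure of cells in 96-well plates to a single concentration of compound; below 10 was considered active.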 Activity calls are given as the source filed them.

Assays:
Test in all cases: NCI-60 one-dose screen, 48 h (100 = growth as untreated, 0 = no growth, -100 = all killed)
SK-MEL-2 melanoma = conditions: 10 µM unless noted
SN12C renal = conditions: 10 µM unless noted
UO-31 renal = conditions: 10 µM unless noted
TK-10 renal = conditions: 10 µM unless noted
ACHN renal = conditions: 10 µM unless noted
CAKI-1 renal = conditions: 10 µM unless noted
A498 renal = conditions: 10 µM unless noted
MOLT-4 leukemia = conditions: 10 µM unless noted
CCRF-CEM leukemia = conditions: 10 µM
EKVX NSCLC = conditions: 10 µM

Measured: growth

CCCCCCCCCCC(C[N+](C)(C)C/C=C/c1ccccc1)C(O)c1ccccc1 (stereo not drawn)
inactive: SN12C renal 15.8% | UO-31 renal 74.1% | ACHN renal 72.2% | CAKI-1 renal 87.5% | A498 renal 59%
active: SK-MEL-2 melanoma -52.7% | TK-10 renal -2.74% | MOLT-4 leukemia -24.4%

CCCCCCCCCCCCCCCCNC(=S)N/N=C/c1ccc(OC)cc1
inactive: SK-MEL-2 melanoma 107% | SN12C renal 93.5% | UO-31 renal 78% | TK-10 renal 110% | ACHN renal 104% | CAKI-1 renal 92% | A498 renal 113% | MOLT-4 leukemia 106%

CCOC1=C(Cl)C(=O)C(OCC)=C(Cl)C1=O
active: CCRF-CEM leukemia 9.18%
inactive: SK-MEL-2 melanoma 100% | SN12C renal 98.8% | UO-31 renal 83.8% | TK-10 renal 104% | ACHN renal 106% | CAKI-1 renal 109% | A498 renal 128% | MOLT-4 leukemia 88.1%

CSCc1ncc(-c2ccc(C(F)(F)F)cc2)c(NC2CCCCCC2)n1
inactive: SK-MEL-2 melanoma 57.5% [25 µM] | SN12C renal 83.2% [25 µM] | UO-31 renal 51.9% [25 µM] | TK-10 renal 97% [25 µM] | ACHN renal 77.9% [25 µM] | CAKI-1 renal 25.1% [25 µM] | A498 renal 60.8% [25 µM] | MOLT-4 leukemia 23% [25 µM]

BrCCCOc1ccc(Oc2ccc(OCCCBr)cc2)cc1
inactive: SK-MEL-2 melanoma 97.4% | SN12C renal 95.3% | UO-31 renal 105% | TK-10 renal 108% | ACHN renal 120% | CAKI-1 renal 112% | A498 renal 99.4% | MOLT-4 leukemia 96.4%

O=C(CCl)c1ccc2c(c1)CCCC2
inactive: SK-MEL-2 melanoma 80.3% | SN12C renal 96.5% | UO-31 renal 91.2% | TK-10 renal 86.7% | ACHN renal 98.4% | CAKI-1 renal 74.9% | A498 renal 101% | MOLT-4 leukemia 68.6%

N=C(c1ccccc1)N(Cc1ccccc1)Cc1ccccc1
inactive: SK-MEL-2 melanoma 85.4% | SN12C renal 98.8% | UO-31 renal 72.6% | TK-10 renal 106% | ACHN renal 93.7% | CAKI-1 renal 89.8% | A498 renal 96% | MOLT-4 leukemia 86.3%

CC1CCCCC[N+]12CCCC2 (stereo not drawn)
inactive: SK-MEL-2 melanoma 101% | SN12C renal 101% | UO-31 renal 88.8% | TK-10 renal 100% | ACHN renal 101% | CAKI-1 renal 98.7% | A498 renal 109% | MOLT-4 leukemia 99.2%

COc1ccc(Nc2c3ccccc3nc3ccccc23)cc1
inactive: SK-MEL-2 melanoma 54.5% | SN12C renal 30.1% | TK-10 renal 51.8% | CAKI-1 renal 10.2% | A498 renal 42.1%
active: UO-31 renal 7.72% | ACHN renal -11% | MOLT-4 leukemia -9.93%

CCCCCCC(=O)C(C)C
inactive: SK-MEL-2 melanoma 115% | SN12C renal 104% | UO-31 renal 92.3% | TK-10 renal 101% | ACHN renal 103% | CAKI-1 renal 91% | A498 renal 115% | MOLT-4 leukemia 96.6%

CC#Cc1nc(Nc2cc(C)[nH]n2)c2ccccc2n1
active: SK-MEL-2 melanoma -51.2% [100 µM] | SN12C renal -0.924% [100 µM] | UO-31 renal -6.22% [100 µM] | TK-10 renal 3.15% [100 µM] | ACHN renal 3.22% [100 µM] | CAKI-1 renal -33.2% [100 µM] | A498 renal -94% [100 µM] | MOLT-4 leukemia -43.3% [100 µM]

CNc1nc2ncn(C)c2c(=O)[nH]1
inactive: SK-MEL-2 melanoma 94.3% | SN12C renal 92% | UO-31 renal 83.3% | TK-10 renal 84.1% | ACHN renal 71.5% | CAKI-1 renal 84.1% | A498 renal 96.4% | MOLT-4 leukemia 94.8%

C=CN(C)S(C)(=O)=O
inactive: SN12C renal 42.5% | UO-31 renal 18.2% | TK-10 renal 53.2% | ACHN renal 39.5% | A498 renal 105% | CCRF-CEM leukemia 16.9% | MOLT-4 leukemia 30.1%
active: SK-MEL-2 melanoma -8.09% | CAKI-1 renal -7.94%

CCC(C)[C@H](NC(=O)Nc1cc(C(F)(F)F)cc(C(F)(F)F)c1)C(=O)N[C@@H](Cc1cn(C)cn1)C(=O)OC (stereo partly drawn)
active: SK-MEL-2 melanoma -92.4% [100 µM] | SN12C renal -82% [100 µM] | UO-31 renal -95.3% [100 µM] | TK-10 renal -98.7% [100 µM] | ACHN renal -98.4% [100 µM] | CAKI-1 renal -99.6% [100 µM] | A498 renal -94.4% [100 µM] | MOLT-4 leukemia -54.9% [100 µM]

CCCCCCCCCCCCOC(=N)N(C)C
inactive: SK-MEL-2 melanoma 95.8% | SN12C renal 101% | UO-31 renal 91% | TK-10 renal 94% | ACHN renal 93.6% | CAKI-1 renal 80.7% | A498 renal 103% | MOLT-4 leukemia 93.5%

CC(O)CN(CCO)CCN(CCO)CC(C)O (stereo not drawn)
inactive: SK-MEL-2 melanoma 114% | SN12C renal 104% | UO-31 renal 99.6% | TK-10 renal 103% | ACHN renal 102% | CAKI-1 renal 95.1% | A498 renal 112% | MOLT-4 leukemia 100%

Cc1ccc(NC(=O)CCl)cc1Cl
inactive: SK-MEL-2 melanoma 85.1% | SN12C renal 93.6% | UO-31 renal 98.5% | TK-10 renal 103% | ACHN renal 92.3% | CAKI-1 renal 90.8% | A498 renal 119% | MOLT-4 leukemia 81.8%

CCOc1ccc(N(C)c2ccc(/C=C/C3=[N+](C)c4ccccc4C3(C)C)cc2)cc1
inactive: A498 renal 42.6%
active: SK-MEL-2 melanoma -45.9% | SN12C renal 2.99% | UO-31 renal 3.71% | TK-10 renal -16.1% | ACHN renal -95.9% | CAKI-1 renal -2.85% | MOLT-4 leukemia -25.4%

CCCCCCCCCCCC(=O)OC(C)C(=O)Nc1ccccc1 (stereo not drawn)
inactive: SK-MEL-2 melanoma 97.6% | SN12C renal 93% | UO-31 renal 78.2% | TK-10 renal 94.9% | ACHN renal 87.6% | CAKI-1 renal 91.2% | A498 renal 103% | MOLT-4 leukemia 96.1%

COc1cc2c(c3c1c(=O)c1cccc(F)c1n3C)C=CC(C)(C)O2
active: UO-31 renal -26.5% | CAKI-1 renal -64%
inactive: SK-MEL-2 melanoma 113% | SN12C renal 64.3% | TK-10 renal 95.2% | ACHN renal 47.9% | A498 renal 90% | MOLT-4 leukemia 85.2%

COC(=O)c1c[n+]([O-])ccc1OC
inactive: SK-MEL-2 melanoma 117% | SN12C renal 98.2% | UO-31 renal 85.2% | TK-10 renal 102% | ACHN renal 108% | CAKI-1 renal 97.2% | A498 renal 111%
active: MOLT-4 leukemia -47.4%

COC(=O)/C=C1/CCCCC1(C)C(=O)OC (stereo not drawn)
inactive: SK-MEL-2 melanoma 108% | SN12C renal 101% | UO-31 renal 95.3% | TK-10 renal 104% | ACHN renal 112% | CAKI-1 renal 107% | A498 renal 107% | MOLT-4 leukemia 99.6%

CCCCCCCCCCCCOC(=O)/C=C\C(=O)NC(N)=O
inactive: SK-MEL-2 melanoma 50.7% | SN12C renal 84.3% | UO-31 renal 93% | TK-10 renal 86.9% | ACHN renal 88.4% | CAKI-1 renal 90.3% | A498 renal 101% | MOLT-4 leukemia 45.1%

COC(=O)[C@H](Cc1cn(C)cn1)NC(=O)[C@@H](NC(=O)Nc1cc(C(F)(F)F)cc(C(F)(F)F)c1)C(C)(C)C
inactive: UO-31 renal 61.1% [100 µM] | CAKI-1 renal 55% [100 µM]
active: SK-MEL-2 melanoma -88.7% [100 µM] | SN12C renal -91.8% [100 µM] | TK-10 renal -82% [100 µM] | ACHN renal 0.692% [100 µM] | A498 renal -77% [100 µM] | MOLT-4 leukemia -25.7% [100 µM]

CCCCCCCCCCCCCCCCNC(=O)Nc1ccc(C)c(NC(=O)NCCCCCCCCCCCCCCCC)c1
inactive: SK-MEL-2 melanoma 117% | SN12C renal 103% | UO-31 renal 74.3% | TK-10 renal 112% | ACHN renal 98.7% | CAKI-1 renal 117% | A498 renal 113% | MOLT-4 leukemia 104%

O=C(NCCO)C(F)(F)F
inactive: SK-MEL-2 melanoma 105% | SN12C renal 102% | UO-31 renal 94.2% | TK-10 renal 102% | ACHN renal 101% | CAKI-1 renal 95.9% | A498 renal 107% | MOLT-4 leukemia 99.3%

CCOC(=O)/C(C#N)=C(/CC)OCC
inactive: SK-MEL-2 melanoma 91.7% | SN12C renal 109% | UO-31 renal 84.1% | TK-10 renal 91.9% | ACHN renal 94.6% | CAKI-1 renal 95.4% | A498 renal 122% | MOLT-4 leukemia 85%

O=C1CCNC1
inactive: SK-MEL-2 melanoma 109% | SN12C renal 103% | UO-31 renal 92.1% | TK-10 renal 100% | ACHN renal 101% | CAKI-1 renal 113% | A498 renal 94.9% | MOLT-4 leukemia 98.8%

Cc1cc2cn3c4ccc(O)cc4[nH]c(=O)c3c2cc1C
active: UO-31 renal 3.07% | TK-10 renal 0.912% | CAKI-1 renal -5.2% | CCRF-CEM leukemia -7.53%
inactive: EKVX NSCLC 41.3% | SN12C renal 38.5% | ACHN renal 11.8% | A498 renal 18.6%

COc1ccc(C(=O)NCCNc2nccc(-c3c(-c4ccc(F)cc4)nc4sccn34)n2)cc1
inactive: EKVX NSCLC 66.8% | SN12C renal 70% | UO-31 renal 34.3% | TK-10 renal 29.1% | ACHN renal 29.2% | CAKI-1 renal 43.6% | A498 renal 56.1% | CCRF-CEM leukemia 48.1% | MOLT-4 leukemia 59.8%
